Laboratory results as given in PubChem BioAssay AID504895 (National Center for Advancing Translational Sciences (NCATS), 2011).
Inconclusive results are not listed. Calls follow the shape of the dose curve; as a rule, active = well fitted curve in the direction sought with a large enough effect; inconclusive = small, poorly fitted or top-dose-only effect, or another doubt; inactive = no such curve, though single readings can be large or run the other way.

biological target: Protein phosphatase EYA2 (Homo sapiens) (UniProt O00167); experiment: Inhibitors of Eya2ED: Hit Confirmation in Primary Screen; details: Recombinant Eya2ED, OMFP fluorescence phosphatase assay; series mostly up to 76.9 µM; activity change, negative = inhibition: at the top concentration
How it was run: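 Eya2 (dispensed at 0.2 uM) was preincubated 10 min at ambient with compound in 50 mM HEPES pH 7.5, 50 mM NaCl, 5 uM MgCl2, 0.05% BSA, 1 mM DTT. OMFP (dispensed at 50 uM) was then added, and fluorescence (ex 485/em 525 nm) was read after 10 min. Retested as 12-point titrations; EGTA control.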

Protein phosphatase EYA2 (Homo sapiens), sequence (O00167 whole entry, looked up): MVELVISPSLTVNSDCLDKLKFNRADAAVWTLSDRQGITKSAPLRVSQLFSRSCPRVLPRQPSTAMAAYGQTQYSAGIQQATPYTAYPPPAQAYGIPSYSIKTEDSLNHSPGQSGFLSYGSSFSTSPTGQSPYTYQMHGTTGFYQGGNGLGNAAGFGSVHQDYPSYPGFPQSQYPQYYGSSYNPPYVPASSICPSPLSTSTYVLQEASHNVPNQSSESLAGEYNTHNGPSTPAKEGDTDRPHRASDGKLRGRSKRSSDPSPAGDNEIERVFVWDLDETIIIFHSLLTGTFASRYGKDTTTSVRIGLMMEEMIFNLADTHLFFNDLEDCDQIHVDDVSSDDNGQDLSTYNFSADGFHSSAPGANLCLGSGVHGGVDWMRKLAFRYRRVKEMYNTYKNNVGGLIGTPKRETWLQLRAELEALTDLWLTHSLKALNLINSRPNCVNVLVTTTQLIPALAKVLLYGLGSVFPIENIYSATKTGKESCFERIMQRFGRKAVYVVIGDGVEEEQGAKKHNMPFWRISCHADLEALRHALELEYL

Activity change, negative = inhibition, inactive:
O=S(=O)(c1ccc(F)cc1)N1CCC2(CC1)OCCN2S(=O)(=O)c1cccs1 -15.4%
O=C(NCCc1ccc(Cl)cc1)C1CCN(C(=O)N2CCOc3ccccc32)CC1 -4.76%
COc1ccc(Cl)cc1CSc1ncn[nH]1 -42.2%
Cc1nn(-c2nc(-c3ccco3)cc(C(F)(F)F)n2)c(C)c1Cl -6.37%
O=S(=O)(Cc1ccccc1Cl)N1CCN(Cc2ccc3c(c2)OCO3)CC1 -4.31%
CO/N=C(\N)c1nonc1N 14.5%
COC(=O)C1OC(OC2CC[C@]3(C)C(CC[C@@]4(C)[C@@H]3CC=C3[C@@H]5CC(C)(C)CC[C@]5(C(=O)OC5OC(CO)C(O)C(O)C5O)CC[C@]34C)C2(C)C)C(O)C(O)C1O[C@H]1OCC(O)C(O)C1O (stereo partly specified) -25.9%
O=C(c1ccccc1Cl)N1CCN(C(=O)C2CCCO2)CC1 (stereo unspecified) -18.2%
COc1cccc(-c2cc(C(F)(F)F)nc(N3CCN(c4ccccc4)CC3)n2)c1 -0.431%
Cc1onc(-c2ccccc2Cl)c1C(=O)OCC(=O)N1CCC(C)CC1 -4.81%
COc1ccc2c(c1)[C@H]1[C@H](CO2)[C@H](c2ccccc2)[C@]2(C)C(=O)Nc3ccc(F)cc3C(=O)N12 -16.7%
Cc1cc(C(=O)Nc2ccc(N3CCCCC3)cc2)no1 -3.38%
NC(=O)Nc1ccc(C(=O)OCC(=O)NC2CCCCC2)cc1 6.46%
C=CCC1(C#N)C(=S)NC(C)=C(C(=O)OCC)C1c1ccccc1 (stereo unspecified) -35.1%
O=C(CC(c1ccccc1)c1ccccc1)Nc1ccc(Cl)cn1 -4.3%
CS(=O)(=O)c1ccc2nc(NC(=O)c3cccc([N+](=O)[O-])c3)sc2c1 1.43%
Cc1nnc(SC(C)C(=O)Nc2ccc3ccccc3c2)[nH]c1=O (stereo unspecified) 2.55%
O=C(C[C@H]1C/C=C/CC[C@H](Cc2ccc(F)cc2)C(=O)O[C@H](c2ccccc2)CNC1=O)NCCO -32.4%
Cc1ccc(C(=O)NCc2ccc(Cl)cc2)o1 8.71%
COc1cc2c(cc1OC)C(c1c(Cl)cccc1Cl)NC(=O)C2 (stereo unspecified) -5.08%
CC(=O)c1c(C)[nH]c(C(=O)NNC(=O)c2ccc(Br)cc2)c1C -4.21%
Cc1ccc(CCNC(=O)c2cc(C)nn2-c2ccccc2)cc1 -19%
CC(C)(C)OC(=O)NCCCCCc1nnc(SCc2ccccc2F)o1 -47%
Cn1c(CNC(=O)c2ccc(Cl)cc2)nnc1SCC(=O)NC1=NCCS1 -10.6%
O=C(C1CCCN(Cc2ccccc2F)C1)N1CCc2ccccc2C1 (stereo unspecified) 3.27%
Cc1ccc2c(c1)CCCN2C(=O)c1cccs1 -5.45%
CC1CN(S(=O)(=O)c2ccc(C(=O)Nc3nnc(-c4ccco4)o3)cc2)CC(C)O1 (stereo unspecified) 12.1%
CC(C)Cc1nnc(NC(=O)c2cc3c(s2)CCC3)s1 -13%
O=C(NN=Cc1ccccc1Cl)c1ccc(-n2cnnn2)cc1 0.806%
Cc1ccc(NC(=O)CC2C(=O)NC3CCCCC3N2C(=O)c2ccc(F)cc2)cc1C (stereo unspecified) -1.78%
Cc1ccc(N(CC(=O)N2CCOCC2)S(C)(=O)=O)cc1Cl -1.2%
